# According to PubChem BioAssay (NCATS):
# “And” between values parts separate entries of the source, which are not always exact repeats. Equal entries are not always repeated. Inconclusive results are not listed. A call without a number means that no potency is given here. The source made the active and inactive calls. Calls follow the shape of the dose curve; as a rule, active = well fitted curve in the direction sought with a large enough effect; inconclusive = small, poorly fitted or top-dose-only effect, or another doubt; inactive = no such curve, though single readings can be large; an effect the other way counts as inactive or inconclusive.
# Columns and labels:
# [1] = biological target: Tyrosine-protein kinase Yes (Homo sapiens) (UniProt P07947); assay: qHTS for small molecule inhibitors of Yes1 kinase: Primary Screen (AID 686947); also: nearly all actives have a fitted effect of over 60% in size; also: potency is read from the fitted curve at half-maximal effect
# Sequence of Tyrosine-protein kinase Yes (Homo sapiens) (P07947 whole entry, looked up): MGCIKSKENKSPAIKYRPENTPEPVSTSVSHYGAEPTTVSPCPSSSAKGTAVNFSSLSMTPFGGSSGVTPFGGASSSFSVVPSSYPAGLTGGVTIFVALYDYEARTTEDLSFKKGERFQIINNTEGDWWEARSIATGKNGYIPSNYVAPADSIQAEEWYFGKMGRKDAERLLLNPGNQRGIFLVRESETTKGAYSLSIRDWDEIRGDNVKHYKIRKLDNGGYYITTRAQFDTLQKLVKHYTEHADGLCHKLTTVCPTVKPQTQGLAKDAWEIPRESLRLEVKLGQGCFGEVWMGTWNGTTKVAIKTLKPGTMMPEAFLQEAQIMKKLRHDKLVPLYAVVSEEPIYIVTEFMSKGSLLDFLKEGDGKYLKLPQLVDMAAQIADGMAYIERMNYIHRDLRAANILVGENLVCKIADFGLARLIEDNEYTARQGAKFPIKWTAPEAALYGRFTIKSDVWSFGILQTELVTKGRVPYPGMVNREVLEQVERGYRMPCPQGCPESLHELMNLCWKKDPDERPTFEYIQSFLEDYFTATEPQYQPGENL
# Method in brief: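 Yes1 (4 nM) preincubated 20 min with compound, then 60 min room-temperature reaction with 0.1 mM ATP and 0.3 mg/mL poly(E4Y) in pH 7.5 Tris, 10 mM MgCl2. ADP measured by ADP-Glo luminescence, normalised to enzyme/no-enzyme controls.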
# [2] = qHTS for small molecule inhibitors of Yes1 kinase: Counter Assay (AID 686950);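 also: no kinase present so only ADP-Glo detection of a fixed ADP amount is tested; luminescence from ADP-Glo reporting ADP in a fixed ATP and ADP mixture; series mostly up to about 77 µM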
# Method in brief: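 Enzyme-free ADP-Glo interference check: compounds were preincubated 20 min in buffer, then an ATP/ADP mix (0.08 mM ATP, 0.02 mM ADP final) was added for 60 min at room temperature before two-step ADP-Glo luminescence detection.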
Structure (SMILES),Potency [1],outcome [2]
NC(=O)c1ccc2c(-c3ccnc(NCCCO)n3)c(-c3ccc(F)cc3)nn2c1,6.54 µM (active),inactive
Fc1ccc(-c2ncn(C3CCNCC3)c2-c2ccnc(Oc3ccccc3)n2)cc1,11.6 µM (active),inactive
CS(=O)(=O)Nc1ccc(N=Cc2c(O)[nH]c3ccccc23)cc1,3.68 µM (active),inactive
Nc1ccc(C#Cc2cncnc2Nc2ccc(OCc3cccc(F)c3)c(Cl)c2)cc1,inactive,inactive
O=S1CCN(Cc2ccc(-c3ccc4ncnc(Nc5ccc(OCc6ccccc6)c(F)c5)c4c3)o2)CC1,0.463 µM (active),inactive
CC(Oc1cc(-n2cnc3ccc(OCC4CCN(C)CC4)cc32)sc1C(N)=O)c1ccccc1Cl (configuration not stated),1.64 µM (active),inactive
CNC(=O)c1cncc(C=Cc2c(C)cccc2C)c1,0.463 µM (active),inactive
COc1c(C(N)=O)cc(-c2ccc(Cl)cc2)cc1-c1ccc(S(N)(=O)=O)cc1,10.4 µM (active),inactive
NS(=O)(=O)c1ccc(Nc2cc(-c3cccc(O)c3)[nH]n2)cc1,23.2 µM (active),inactive
CCS(=O)(=O)c1ccc(OC)c(Nc2ncc(-c3cccc(C(C)=O)c3)o2)c1,0.292 µM (active),inactive
Cc1ccc(NC(=O)CC2CC2)cc1-c1ccc(C(=O)NCC2CC2)cc1,inactive,inactive
Fc1cccc(COc2ccc(Nc3ncnc4sc(-c5ccco5)cc34)cc2Cl)c1,inactive,inactive
N#Cc1ccc(Oc2nccc(-c3c(-c4ccc(F)cc4)ncn3C3CCNCC3)n2)cc1,inactive,inactive
COc1cc(Nc2ncc(-c3ccccc3)o2)cc(OC)c1,1.46 µM (active),inactive
C#Cc1cccc(Nc2ncnc3ccc(OCCCCNCCS(C)(=O)=O)cc23)c1,7.33 µM (active),inactive
COc1ccc(-c2nn3ncccc3c2-c2ccnc(Nc3ccc(Cl)c(C(F)(F)F)c3)n2)cc1,3.68 µM (active),inactive
NS(=O)(=O)c1ccc(N=Nc2c(O)[nH]c3ccc(C(=O)NCCCn4ccnc4)cc23)cc1,2.6 µM (active),inactive
CC(=O)Nc1cccc(C#Cc2cncnc2Nc2ccc(OCc3cccc(F)c3)c(Cl)c2)n1,inactive,inactive
CNC(=O)c1ncccc1Nc1nc(Nc2cc3c(cc2OC)CCCN3C(=O)CN(C)C)nc2[nH]ccc12,inactive,inactive
O=C(Nc1n[nH]c2nc(-c3ccc(O)cc3)c(Br)cc12)C1CC1,1.64 µM (active),inactive
COc1cccc(-c2c[nH]c3c(NN=Cc4ccncc4)ncnc23)c1,0.164 µM (active),inactive
CCCN(CCS(C)(=O)=O)Cc1ccc(-c2ccc3ncnc(Nc4ccc(OCc5cccc(F)c5)c(Cl)c4)c3c2)o1,6.54 µM (active),inactive
CS(=O)(=O)CCNCc1ccc(-c2ccc3ncnc(Nc4ccc(OCc5ccccc5)c(Cl)c4)c3c2)o1,0.923 µM (active),inactive
NS(=O)(=O)c1ccc(N=Nc2c(O)[nH]c3ccc(Cl)cc23)cc1,36.8 µM (active),inactive
COc1cccc(-n2ncc3c(NN=Cc4ccc(F)cc4)ncnc32)c1,0.582 µM (active),inactive
c1ccc(-c2[nH]ncc2-c2ccnc(-c3ccc(OCCN4CCOCC4)cc3)c2)nc1,7.33 µM (active),inactive

Structure (SMILES),Potency [1],outcome [2]
COc1cc2ncn(-c3cc(OCc4cccs4)c(C(N)=O)s3)c2cc1OC,1.84 µM (active),inactive
CC(C)COC(=O)c1ccc2[nH]c(O)c(C=Nc3ccc(S(N)(=O)=O)cc3)c2c1,9.23 µM (active),inactive
COc1cc(Nc2ncc3c(C)nc(-c4cccc(C(F)(F)F)c4)n3n2)cc(OC)c1OC,0.582 µM (active),inactive
COc1ccc(-c2nn3ncccc3c2-c2ccnc(Nc3cccc(C(F)(F)F)c3)n2)cc1,0.582 µM (active),inactive
NS(=O)(=O)c1ccc(N=Nc2c(O)[nH]c3ccc(-c4cnco4)cc23)cc1,inactive,inactive
CCn1c(-c2nonc2N)nc2cncc(C(=O)N3CCC(N)C3)c21 (configuration not stated),inactive,inactive
NC(=O)c1cccc(Nc2nccc(Nc3cccc4[nH]ncc34)n2)c1,0.0292 µM (active),inactive
COc1ccc2cc(-c3c(-c4ccncc4)nc(-c4ccc(S(C)=O)cc4C)n3C)ccc2c1 (configuration not stated),1.64 µM (active),inactive
COc1cccc(COc2cc(-n3cnc4ccccc43)sc2C(N)=O)c1,inactive,inactive
COc1ccc2ncnc(Nc3ccc(OCc4ccccc4)cc3)c2c1,0.733 µM (active),inactive
c1ccc(Cc2nc3ccc(Nc4ncnc5ccccc45)cc3[nH]2)cc1,1.16 µM (active),inactive
CCOc1nccc2c1nc(-c1nonc1N)n2CC,inactive,inactive
FC(F)(F)c1cccc(-c2nn3ncccc3c2-c2ccnc(Nc3ccc4c(c3)OCCO4)n2)c1,0.412 µM (active),inactive
Fc1ccc(-c2cc(-c3cn[nH]c3-c3ccccn3)ccn2)cc1,29.2 µM (active),inactive
CC(=O)Nc1cccc(C#Cc2cncnc2Nc2ccc(OCc3cccc(F)c3)c(Cl)c2)c1,23.2 µM (active),inactive
CCOc1ccc2c(-c3ccnc(Nc4cccc(C(F)(F)F)c4)n3)cnn2n1,inactive,inactive
CCS(=O)(=O)c1ccc(OC)c(Nc2ncc(-c3cccc(F)c3)o2)c1,0.146 µM (active),inactive
COc1cc(Nc2nccc(Nc3ccc4c(C)[nH]nc4c3)n2)cc(OC)c1OC,0.0923 µM (active),inactive
Fc1ccc(-c2ncn(C3CCNCC3)c2-c2ccnc(Oc3cccc(C(F)(F)F)c3)n2)cc1,inactive,inactive
Nc1ncnc2occ(-c3ccc(NC(=O)Nc4cccc(C(F)(F)F)c4)cc3)c12,1.64 µM (active),inactive
O=C1NC(=O)C(N2CCc3ccccc32)=C1c1ccc(Cl)cc1,inactive,inactive
CC1=C(C(=O)Nc2ccc3n[nH]c(C)c3c2)C(c2ccc(C(F)(F)F)cc2)CC(=O)N1 (configuration not stated),6.54 µM (active),inactive
CN(c1ccc(NC(=O)Nc2c(Cl)cccc2Cl)cc1)c1ccnc(Nc2cccc(CS(C)(=O)=O)c2)n1,1.46 µM (active),inactive
CC1=C(C(=O)Nc2ccc3[nH]ncc3c2)C(c2ccc(Cl)c(Cl)c2)CC(=O)N1 (configuration not stated),2.92 µM (active),inactive
Cc1cc(-c2ccco2)cc(C)c1C=Cc1cncc(-c2nn[nH]n2)c1,1.04 µM (active),inactive
COc1cccc(C=NNc2ncnc3c2cnn3-c2cccc(OC)c2)c1,7.33 µM (active),inactive

Structure (SMILES),Potency [1],outcome [2]
COC(=O)Nc1nc2ccc(S(=O)(=O)c3ccc(NC(=O)Nc4cc(C(F)(F)F)ccc4F)cc3)cc2[nH]1,inactive,inactive
CCn1c(-c2nonc2N)nc2c(C#CC(C)(C)O)ncc(OCC3CCNCC3)c21,23.2 µM (active),inactive
CCn1c(-c2nonc2N)nc2c(C#CC(C)(C)O)ncc(OC3CCNCC3)c21,26 µM (active),inactive
Nc1nccc(-c2c(-c3ccc(F)cc3)ncn2C2CCNCC2)n1,2.07 µM (active) and 6.54 µM (active),inactive
CC(C)(CO)CNC(=O)c1ccc2[nH]c(O)c(N=Nc3ccc(S(N)(=O)=O)cc3)c2c1,2.32 µM (active),inactive
NS(=O)(=O)c1ccc(Nc2cc(-c3ccc(O)c(F)c3)[nH]n2)cc1,5.82 µM (active),inactive
COc1cc(C)c(NC(=O)CN(C)C)cc1Nc1nc(Nc2cccc(F)c2C(N)=O)c2cc[nH]c2n1,inactive,inactive
NS(=O)(=O)c1ccc(N=Cc2c(O)[nH]c3ccc4ncsc4c23)cc1,823 nM (active) and 923 nM (active),inactive
N#Cc1c(NC(=O)c2ccccc2F)sc2c1CCCC2,inactive,inactive
COc1ccc(CNC(=O)c2ccc(-c3cc(-c4nnc(C)o4)ccc3C)cc2)cc1,inactive,inactive
c1ccc(-c2nc3n(c2-c2ccc4c(c2)OCO4)CCC3)nc1,inactive,inactive
COc1cccc(-n2ncc3c(NN=Cc4cccc(F)c4)ncnc32)c1,0.146 µM (active),inactive
COc1cc(C=NNc2ncnc3c2cnn3Cc2ccccc2)ccc1O,0.116 µM (active),inactive
Cc1cc(O)cc(C)c1C=Cc1cncc(C(=O)OC(C)(C)C)c1,0.733 µM (active),inactive
CN1CCC(n2cnc(-c3ccc(F)cc3)c2-c2ccnc(Nc3ccccc3)n2)CC1,1.16 µM (active),inactive
Cc1cc(-c2ccccn2)cc(C)c1C=Cc1cncc(-c2nn[nH]n2)c1,2.07 µM (active),inactive
O=C(Nc1ccc(Oc2ccc3nc(NC(=O)c4ccco4)[nH]c3c2)cc1)Nc1cc(C(F)(F)F)ccc1F,4.12 µM (active),inactive
CS(=O)(=O)Nc1ccc(-c2cc(-c3ccccc3)cc(C(N)=O)c2N)cc1,13 µM (active),inactive
FC(F)(F)c1ccc(-c2nn3ncccc3c2-c2ccnc(Nc3ccc4c(c3)OCCO4)n2)cc1,2.6 µM (active),inactive
CS(=O)(=O)Nc1cccc(-c2ccc3c(NC(=O)C4CC4)n[nH]c3c2)c1,11.6 µM (active),inactive
Fc1ccc(-c2nn3ccccc3c2-c2ccncc2)cc1,23.2 µM (active),inactive
O=C(NCC1CC1)c1ccc(-c2cccc(C(=O)NC3CC3)c2)cc1,inactive,inactive
COc1cccc(-n2ncc3c(NN=Cc4ccncc4)ncnc32)c1,0.0923 µM (active),inactive
NS(=O)(=O)c1ccc(N=Nc2c(O)[nH]c3ccc(C(=O)NCc4ccncc4)cc23)cc1,4.63 µM (active),inactive
